Assay results published in publication PMC7862700, “An all-to-all approach to the identification of sequence-specific readers for epigenetic DNA modifications on cytosine”.

Columns and labels:
Experiment in all cases: DAPPL (digital affinity profiling via proximity ligation, sequencing); 10 mM Tris-HCl pH 7.5, 50 mM NaCl, 1 mM DTT, 4% glycerol, room temperature, 30 min; GST-TFs on glutathione beads, 16-mer random dsDNA library, 0.1% formaldehyde crosslink after washing; high values mean tight binding
Details in all cases: protein: recombinant; tags: N-terminal GST; dsDNA, one strand shown
ETV3L = target: T1, ETV3L (Homo sapiens, UniProt Q6ZN32 1-361)
T1 sequence: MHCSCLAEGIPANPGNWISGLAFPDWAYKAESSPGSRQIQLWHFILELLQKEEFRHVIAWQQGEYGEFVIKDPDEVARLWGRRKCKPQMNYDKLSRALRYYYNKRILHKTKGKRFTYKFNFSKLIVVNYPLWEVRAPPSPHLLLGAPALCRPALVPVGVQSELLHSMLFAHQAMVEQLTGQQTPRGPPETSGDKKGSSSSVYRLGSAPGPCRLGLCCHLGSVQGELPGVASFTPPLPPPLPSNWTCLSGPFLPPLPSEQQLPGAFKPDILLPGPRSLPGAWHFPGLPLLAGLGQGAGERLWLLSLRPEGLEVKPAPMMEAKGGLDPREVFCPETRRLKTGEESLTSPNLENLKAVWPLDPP
Summary of the method: (§1)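 Binding signal is given per hexamer as its read frequency for a factor divided by its frequency in the tag-only sample. GST-fused human transcription factors were expressed in yeast, captured on glutathione beads, barcoded with DNA and pooled with that sample, then incubated with 200 nmole of a 16-mer random double-stranded DNA library in Tris/NaCl/DTT/glycerol buffer for 30 min at room temperature. The pools were then washed, crosslinked, proximity-ligated, amplified by PCR and sequenced on an Illumina NextSeq500.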

ETS2 = target: T2, ETS2 (Homo sapiens, UniProt P15036 1-469)
T2 sequence: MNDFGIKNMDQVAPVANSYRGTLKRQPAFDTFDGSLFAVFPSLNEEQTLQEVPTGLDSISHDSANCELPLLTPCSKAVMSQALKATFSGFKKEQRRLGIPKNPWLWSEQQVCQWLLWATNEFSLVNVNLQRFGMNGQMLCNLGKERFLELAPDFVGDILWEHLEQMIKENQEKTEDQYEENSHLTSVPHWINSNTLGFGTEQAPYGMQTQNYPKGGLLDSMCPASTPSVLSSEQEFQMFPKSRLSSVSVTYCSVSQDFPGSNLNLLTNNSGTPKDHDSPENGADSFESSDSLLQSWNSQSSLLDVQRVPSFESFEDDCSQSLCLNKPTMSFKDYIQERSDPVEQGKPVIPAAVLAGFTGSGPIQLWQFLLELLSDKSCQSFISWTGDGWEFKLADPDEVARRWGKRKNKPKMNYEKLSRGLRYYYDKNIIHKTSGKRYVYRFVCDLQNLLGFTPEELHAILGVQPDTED
Summary of the method: as §1

SPDEF = target: T3, SPDEF (Homo sapiens, UniProt O95238 1-335)
T3 sequence: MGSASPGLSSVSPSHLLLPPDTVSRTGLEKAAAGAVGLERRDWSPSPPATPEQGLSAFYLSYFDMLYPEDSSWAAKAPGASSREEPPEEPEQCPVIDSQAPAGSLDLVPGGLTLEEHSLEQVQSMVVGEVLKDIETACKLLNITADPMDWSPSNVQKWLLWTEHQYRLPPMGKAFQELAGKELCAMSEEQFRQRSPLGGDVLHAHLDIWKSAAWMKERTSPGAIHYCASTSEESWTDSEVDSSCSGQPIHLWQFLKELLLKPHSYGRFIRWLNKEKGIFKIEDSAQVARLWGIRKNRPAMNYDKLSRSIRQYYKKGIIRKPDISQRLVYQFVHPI
Summary of the method: as §1

ETV7 = target: T4, ETV7 (Homo sapiens, UniProt Q9Y603 1-341)
T4 sequence: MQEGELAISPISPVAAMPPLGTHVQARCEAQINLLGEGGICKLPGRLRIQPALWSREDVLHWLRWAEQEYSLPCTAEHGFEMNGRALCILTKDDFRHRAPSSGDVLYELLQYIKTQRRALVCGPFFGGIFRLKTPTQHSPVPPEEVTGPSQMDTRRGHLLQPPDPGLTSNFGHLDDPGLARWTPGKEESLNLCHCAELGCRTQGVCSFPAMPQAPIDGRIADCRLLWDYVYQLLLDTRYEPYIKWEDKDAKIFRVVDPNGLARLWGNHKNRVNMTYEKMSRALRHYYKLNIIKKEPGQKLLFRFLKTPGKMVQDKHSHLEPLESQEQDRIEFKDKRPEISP
Summary of the method: as §1

ELF5 = target: T5, ELF5 (Homo sapiens, UniProt Q9UKW6-2 1-255)
T5 sequence: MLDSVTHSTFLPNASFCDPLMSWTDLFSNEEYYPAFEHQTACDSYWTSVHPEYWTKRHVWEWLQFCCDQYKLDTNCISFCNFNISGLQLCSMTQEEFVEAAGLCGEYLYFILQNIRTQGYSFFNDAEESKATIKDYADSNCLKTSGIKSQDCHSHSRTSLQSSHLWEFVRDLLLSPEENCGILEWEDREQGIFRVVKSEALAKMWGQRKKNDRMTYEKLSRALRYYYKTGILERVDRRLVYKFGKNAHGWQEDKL
Summary of the method: as §1

ETV3 = target: T6, ETV3 (Homo sapiens, UniProt P41162-2 1-143)
T6 sequence: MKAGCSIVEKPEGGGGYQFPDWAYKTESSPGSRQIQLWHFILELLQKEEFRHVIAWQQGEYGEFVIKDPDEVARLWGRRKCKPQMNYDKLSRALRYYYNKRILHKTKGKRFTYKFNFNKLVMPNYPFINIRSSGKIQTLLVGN
Summary of the method: as §1

ETV6 = ETV6 (Homo sapiens, UniProt P41212 1-452)
Summary of the method: as §1

ERF = target: T7, ERF (Homo sapiens, UniProt P50548 1-548)
T7 sequence: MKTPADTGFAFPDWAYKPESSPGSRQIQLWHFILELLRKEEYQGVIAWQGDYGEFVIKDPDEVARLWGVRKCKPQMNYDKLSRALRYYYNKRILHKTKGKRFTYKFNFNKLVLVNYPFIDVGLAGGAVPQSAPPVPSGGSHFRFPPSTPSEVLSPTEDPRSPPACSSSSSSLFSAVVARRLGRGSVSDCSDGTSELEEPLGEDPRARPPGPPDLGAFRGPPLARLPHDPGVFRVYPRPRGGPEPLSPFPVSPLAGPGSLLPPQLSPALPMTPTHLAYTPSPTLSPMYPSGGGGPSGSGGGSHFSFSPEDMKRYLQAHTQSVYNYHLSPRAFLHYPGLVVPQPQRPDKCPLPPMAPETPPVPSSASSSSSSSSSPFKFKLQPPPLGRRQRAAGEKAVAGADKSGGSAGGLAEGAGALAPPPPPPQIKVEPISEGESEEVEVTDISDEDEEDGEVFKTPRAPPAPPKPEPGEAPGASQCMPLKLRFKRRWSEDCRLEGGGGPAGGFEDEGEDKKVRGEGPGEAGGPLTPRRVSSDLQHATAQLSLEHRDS
Summary of the method: as §1

Chain of ETV6 (P41212 whole entry): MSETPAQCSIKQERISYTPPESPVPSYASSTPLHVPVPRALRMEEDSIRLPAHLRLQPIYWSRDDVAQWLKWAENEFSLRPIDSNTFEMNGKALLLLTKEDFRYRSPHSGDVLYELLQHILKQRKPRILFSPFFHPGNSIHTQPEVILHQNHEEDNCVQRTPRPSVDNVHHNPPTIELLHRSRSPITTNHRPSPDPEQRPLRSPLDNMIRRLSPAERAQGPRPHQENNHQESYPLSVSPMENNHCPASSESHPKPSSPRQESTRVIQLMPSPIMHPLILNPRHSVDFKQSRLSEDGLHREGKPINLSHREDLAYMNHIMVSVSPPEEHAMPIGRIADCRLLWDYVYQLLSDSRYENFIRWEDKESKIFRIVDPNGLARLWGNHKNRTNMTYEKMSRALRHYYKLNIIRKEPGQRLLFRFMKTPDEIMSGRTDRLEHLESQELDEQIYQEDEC

Sequence	binding signal (ETV3L)	binding signal (ETS2)	binding signal (SPDEF)	binding signal (ETV7)	binding signal (ELF5)	binding signal (ETV3)	binding signal (ETV6)	binding signal (ERF)
AGTAAT	1.07 fold enrichment (6-mer frequency, TF over GST control)	1.15 fold enrichment (6-mer frequency, TF over GST control)	1.1 fold enrichment (6-mer frequency, TF over GST control)	1.19 fold enrichment (6-mer frequency, TF over GST control)	1.2 fold enrichment (6-mer frequency, TF over GST control)	1.03 fold enrichment (6-mer frequency, TF over GST control)	1.15 fold enrichment (6-mer frequency, TF over GST control)	
CCTGGG	1.22 fold enrichment (6-mer frequency, TF over GST control)	1.14 fold enrichment (6-mer frequency, TF over GST control)	1.11 fold enrichment (6-mer frequency, TF over GST control)	1.39 fold enrichment (6-mer frequency, TF over GST control)	1.17 fold enrichment (6-mer frequency, TF over GST control)	1.08 fold enrichment (6-mer frequency, TF over GST control)	1.1 fold enrichment (6-mer frequency, TF over GST control)	
TGCCGA	1.14 fold enrichment (6-mer frequency, TF over GST control)	1.08 fold enrichment (6-mer frequency, TF over GST control)	1.05 fold enrichment (6-mer frequency, TF over GST control)	1.15 fold enrichment (6-mer frequency, TF over GST control)		1.22 fold enrichment (6-mer frequency, TF over GST control)	1.28 fold enrichment (6-mer frequency, TF over GST control)	
AAATCG	1.09 fold enrichment (6-mer frequency, TF over GST control)			1.08 fold enrichment (6-mer frequency, TF over GST control)		1.03 fold enrichment (6-mer frequency, TF over GST control)	1.05 fold enrichment (6-mer frequency, TF over GST control)	
TGGGTT	1.17 fold enrichment (6-mer frequency, TF over GST control)	1.06 fold enrichment (6-mer frequency, TF over GST control)	1.05 fold enrichment (6-mer frequency, TF over GST control)		1.01 fold enrichment (6-mer frequency, TF over GST control)	1.02 fold enrichment (6-mer frequency, TF over GST control)	1 fold enrichment (6-mer frequency, TF over GST control)	
AGCATC	1.02 fold enrichment (6-mer frequency, TF over GST control)	1.09 fold enrichment (6-mer frequency, TF over GST control)	1.27 fold enrichment (6-mer frequency, TF over GST control)		1.08 fold enrichment (6-mer frequency, TF over GST control)	1.07 fold enrichment (6-mer frequency, TF over GST control)	1.03 fold enrichment (6-mer frequency, TF over GST control)	
TAGTCC	1.12 fold enrichment (6-mer frequency, TF over GST control)	1.06 fold enrichment (6-mer frequency, TF over GST control)	1.2 fold enrichment (6-mer frequency, TF over GST control)	1.13 fold enrichment (6-mer frequency, TF over GST control)	1.06 fold enrichment (6-mer frequency, TF over GST control)		1.14 fold enrichment (6-mer frequency, TF over GST control)	
GAACCA	1.01 fold enrichment (6-mer frequency, TF over GST control)				1.01 fold enrichment (6-mer frequency, TF over GST control)			
CACGCG	1.22 fold enrichment (6-mer frequency, TF over GST control)	1.13 fold enrichment (6-mer frequency, TF over GST control)	1.23 fold enrichment (6-mer frequency, TF over GST control)	1.13 fold enrichment (6-mer frequency, TF over GST control)	1.17 fold enrichment (6-mer frequency, TF over GST control)	1.09 fold enrichment (6-mer frequency, TF over GST control)	1.18 fold enrichment (6-mer frequency, TF over GST control)	
AGACCT	1.07 fold enrichment (6-mer frequency, TF over GST control)	1.01 fold enrichment (6-mer frequency, TF over GST control)			1.05 fold enrichment (6-mer frequency, TF over GST control)		1.11 fold enrichment (6-mer frequency, TF over GST control)	
TCAGCA		1.05 fold enrichment (6-mer frequency, TF over GST control)		1.11 fold enrichment (6-mer frequency, TF over GST control)			1.02 fold enrichment (6-mer frequency, TF over GST control)	
ATCCAA	1.2 fold enrichment (6-mer frequency, TF over GST control)	1.18 fold enrichment (6-mer frequency, TF over GST control)	1.22 fold enrichment (6-mer frequency, TF over GST control)	1.19 fold enrichment (6-mer frequency, TF over GST control)	1.11 fold enrichment (6-mer frequency, TF over GST control)	1.11 fold enrichment (6-mer frequency, TF over GST control)	1.11 fold enrichment (6-mer frequency, TF over GST control)	
TTATTA	1.11 fold enrichment (6-mer frequency, TF over GST control)	1.07 fold enrichment (6-mer frequency, TF over GST control)	1.12 fold enrichment (6-mer frequency, TF over GST control)	1.11 fold enrichment (6-mer frequency, TF over GST control)	1.13 fold enrichment (6-mer frequency, TF over GST control)	1.14 fold enrichment (6-mer frequency, TF over GST control)	1.13 fold enrichment (6-mer frequency, TF over GST control)	
TGGATT	1.05 fold enrichment (6-mer frequency, TF over GST control)	1.03 fold enrichment (6-mer frequency, TF over GST control)		1.04 fold enrichment (6-mer frequency, TF over GST control)			1.02 fold enrichment (6-mer frequency, TF over GST control)	
ATCAGC		1.09 fold enrichment (6-mer frequency, TF over GST control)					1.01 fold enrichment (6-mer frequency, TF over GST control)	
AATGGA	1.08 fold enrichment (6-mer frequency, TF over GST control)	1.09 fold enrichment (6-mer frequency, TF over GST control)		1.03 fold enrichment (6-mer frequency, TF over GST control)			1.12 fold enrichment (6-mer frequency, TF over GST control)	
AAAGCC						1.05 fold enrichment (6-mer frequency, TF over GST control)	1.01 fold enrichment (6-mer frequency, TF over GST control)	1.01 fold enrichment (6-mer frequency, TF over GST control)
GAAAGA	1.03 fold enrichment (6-mer frequency, TF over GST control)	1.02 fold enrichment (6-mer frequency, TF over GST control)		1.1 fold enrichment (6-mer frequency, TF over GST control)		1.01 fold enrichment (6-mer frequency, TF over GST control)	1.09 fold enrichment (6-mer frequency, TF over GST control)	
TGAGCT							1.05 fold enrichment (6-mer frequency, TF over GST control)	1.05 fold enrichment (6-mer frequency, TF over GST control)
